# Data reported in PMC5540273 (PLoS ONE, 2017).
# Test system: LYN
# Details: concentration: 1 μM, replicates: in singlicate; n = 1
# 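Further: KINOMEscan kinase panel screen.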
row,SMILES,%Inh [%]
1,Cc1cccc(NC(=O)Nc2ccc(Oc3ncnc4ccn(C)c34)cc2)c1,7
2,CNC(=O)c1ccccc1Nc1nc(Nc2ccc(N3CCOCC3)cc2)ncc1Cl.Cl [GSK1576028],92.6
3,COc1cc2c(cc1OCCN1CCNCC1)ncc1c3ccc(C#N)cc3[nH]c21,0
4,Cc1occc1-c1ncc(OC[C@@H](N)Cc2c[nH]c3ccccc23)cc1-c1ccc2[nH]nc(C)c2c1.O=C(O)C(F)(F)F [GSK682037],39

# Test system: T1, LZK
# T1 construct: gene MAP3K13
# Details: concentration: 1 μM, replicates: in singlicate; n = 1
row,SMILES,%Inh [%]
1,Nc1n[nH]c2cnc(-c3ccccc3)cc12 [SB-642124],0
2,COc1cccc(C2=C(Nc3ccc(Cl)c(C(=O)O)c3)C(=O)NC2=O)c1 [SB-390769],30
3,Cn1cc(-c2ccc3c(c2)CCN3C(=O)Cc2cccc(Cl)c2)c2c(N)ncnc21 [GSK2606590],0
4,COc1cccc(-c2ccc3c(NC(=O)C4CC4)n[nH]c3n2)c1 [SB-710903],47
5,Cc1ccc(C(=O)N2CC[C@@H](O)C2)cc1-n1c(C)cc(OCc2ccc(F)cc2F)c(Br)c1=O,0
6,O=c1[nH]cc(-c2ccc(N3CCOCC3)cc2)c2sc(-c3cn[nH]c3)cc12 [GSK2276055],0
7,COc1cc(Nc2ncc3c(C)nc(-c4cc5ccccc5[nH]4)n3n2)cc(OC)c1OC [GW869516],0
8,O=C(Nc1cccc(-c2nn3ccccc3c2-c2ccnc(Nc3cccc(F)c3)n2)c1)c1c(F)ccc(F)c1Cl [GSK357952],0
9,CSc1cccc2c(-c3ccncn3)c(-c3ccc(F)cc3)nn12 [GW514786],20
10,COc1cc(Nc2nccc(-c3c(-c4cccc(NC(=O)c5c(F)cccc5F)c4)nn4ncccc34)n2)cc(OC)c1OC [GSK327238],0
11,Cc1ccc(S(=O)(=O)Nc2ccc(Nc3nccc(Nc4cccc5[nH]ncc45)n3)cc2)cc1 [GSK581271],0
12,O=C(Nc1cccc(-c2nn3ncccc3c2-c2ccnc(Nc3ccccc3)n2)c1)c1c(F)cccc1F [GSK198271],0
13,Cl.c1ccc(-c2ccc3c(Nc4ccc5[nH]ncc5c4)ccnc3c2)nc1 [GW440137],1
14,CN(C)S(=O)(=O)c1cc(-c2ccc3nccc(-c4cccc(S(N)(=O)=O)c4)c3c2)cnc1N [GSK1669921],0
15,COc1ccc(CNC(=O)NC2CCN(c3ccnc(Nc4ccc(F)cc4)n3)CC2)cc1 [GSK1379788],25
16,Cl.Cl.NCC(C(=O)Nc1cc(Br)c(-c2ccnc3[nH]ccc23)s1)c1ccccc1 (centres unmarked) [GSK1269851],0
17,CCS(=O)(=O)c1ccc(OC)c(Nc2nccc(-c3c(-c4cccc(NC(=O)c5c(F)cccc5F)c4)nn4ncccc34)n2)c1 [GSK326180],0
18,Fc1ccc(-c2ncn(C3CCNCC3)c2-c2ccnc(Oc3ccc(-c4ccccc4)cc3)n2)cc1 [SB-245391],0
19,CN(c1ccc(NC(=O)Nc2cc(C(F)(F)F)ccc2F)cc1)c1ccnc(Nc2ccc(S(N)(=O)=O)cc2)n1 [GW809893],0

row,SMILES,%Inh [%]
1,Cc1ccc(F)c(C(=O)Nc2cccc(-c3nn4ccccc4c3-c3ccnc(Nc4cccc(F)c4)n3)c2)c1F [GSK361061],0
2,CC(C)(C)c1ccc2nccc(Nc3cccc(O)c3)c2c1 [GW856795],0
3,O=C(Nc1n[nH]c2cc(-c3ccoc3)ccc12)C1CC1 [SB-738481],0
4,CCn1c(-c2nonc2N)nc2c(C#CC(C)(C)O)nc(OC[C@H](N)c3ccccc3)cc21 [GSK943949],0
5,Cl.c1ccc(-c2ccc3c(Nc4ccc5[nH]ccc5c4)ccnc3c2)nc1 [GW440138],39
6,Cn1cc(-c2[nH]c3cc(NC(=O)[C@H](N)C4CCCCC4)cc4c3c2C=NNC4=O)cn1,0
7,C[C@@H]1CC[C@@H](C(=O)Nc2ccccc2)CN1c1cc(-c2ccc3c(N)n[nH]c3c2)nc(N)n1 [GSK2286062],0
8,Nc1ncc(-c2cccnc2)c2scc(-c3ccc4c(c3)CCN4C(=O)Cc3ccccc3)c12 [GSK683281],0
9,CC(=O)Nc1nc2cnc(Nc3cc(NC(=O)c4cccc(C5(C#N)CC5)c4Cl)ccc3C)nc2s1,6
10,CCc1ccc(-c2ccc3c(c2)-c2c(cnn2C)S(=O)(=O)N3C)cc1,14
11,COCCOCCOc1cc2ncc3c4ccc(C#N)cc4[nH]c3c2cc1OC,1
12,Cc1ccc(C(=O)Nc2ccc(Nc3ccnc4cc(-c5nccs5)ccc34)cc2O)cc1.Cl [GW494702],21
13,COc1cc(Nc2nccc(N3CCC(NC(=O)c4cc5ccccc5s4)C3)n2)cc(OC)c1OC (centres unmarked) [GSK1379760],30
14,Cl.NC(=O)c1cccc(Nc2nccc(Nc3ccc(Oc4c(Cl)cccc4Cl)c(Cl)c3)n2)c1 [GW659009],0
15,Cc1cccc(NC(=O)Nc2ccc(Oc3ncnc4ccn(C)c34)cc2)c1,0
16,CNC(=O)c1ccccc1Nc1nc(Nc2ccc(N3CCOCC3)cc2)ncc1Cl.Cl [GSK1576028],89
17,COc1cc2c(cc1OCCN1CCNCC1)ncc1c3ccc(C#N)cc3[nH]c21,100
18,Cc1occc1-c1ncc(OC[C@@H](N)Cc2c[nH]c3ccccc23)cc1-c1ccc2[nH]nc(C)c2c1.O=C(O)C(F)(F)F [GSK682037],0
